# From PubChem BioAssay (NCATS)
# Results filed as inconclusive are left out. A call without a number means that no potency is given here. A structure can be active in one record and inactive in another. Values without a mark were called inactive. Activity calls are given as the source filed them. Calls follow the shape of the dose curve; as a rule, active = well fitted curve in the direction sought with a large enough effect; inconclusive = small, poorly fitted or top-dose-only effect, or another doubt; inactive = no such curve, though single readings can be large; an effect the other way counts as inactive or inconclusive.
# Tests used:
# [1] = Viability qHTS for spleen associated tyrosine kinase inhibitor (SYKi) naive MV4-11 cells (AID 1963823); also: nearly all actives have a fitted effect of over 40% in size; also: potency is read from the fitted curve at half-maximal effect
# Procedure, shortened: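 In this viability screen, compounds acted on SYK inhibitor naive MV4-11 cells for three days (72 hr, 37 C). Remaining viable cells were measured by CellTiter-Glo luminescence following a 10 min room-temperature development.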
# [2] = Viability qHTS for spleen associated tyrosine kinase inhibitor (SYKi) drug resistant MV4-11 cells (AID 1963824); also: nearly all actives have a fitted effect of over 35% in size; also: potency is read from the fitted curve at half-maximal effect
# Procedure, shortened: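 CellTiter-Glo luminescence, read 10 min after reagent addition, reports viability after a 72 hr compound exposure. Cells are an MV4-11 line made resistant to SYK inhibition, seeded at 500 per well onto compound-containing plates.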
# [3] = Quantitative highthroughput screen to assess conditional lethalithy of NOMO1 cells grown in RPMI1640 with untreated serum (RPMI+s) (AID 1963876); also: nearly all actives have a fitted effect of over 35% in size
# Procedure, shortened: (§1)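 Each medium arm—HPLM with 10% dialyzed FBS, or RPMI1640 with 5 mM glucose and 10% untreated or dialyzed FBS—was screened against an 11-point, 3-fold compound titration for 48 h at 37 °C, with CellTiter-Glo luminescence as endpoint.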
# [4] = Quantitative highthroughput screen to assess conditional lethalithy of NOMO1 cells grown in RPMI1640 with dialyzed fetal bovine serum (RPMI+ds) (AID 1963877); also: series mostly up to about 46 µM; nearly all actives have a fitted effect of over 30% in size
# Procedure, shortened: as §1
# [5] = Quantitative highthroughput screen to assess conditional lethalithy of NOMO1 cells grown in Human Plasma-Like Medium with dialyzed fetal bovine serum (HPLM+ds) (AID 1963878); also: nearly all actives have a fitted effect of over 35% in size
# Procedure, shortened: as §1
# [6] = Quantitative highthroughput screen to assess conditional lethalithy of P12 Ichikawa cells grown in Human Plasma-Like Medium with dialyzed fetal bovine serum (HPLM+ds) (AID 1963879); details: Potency: viability; also: series mostly up to about 46 µM; nearly all actives have a fitted effect of over 35% in size
# Procedure, shortened: as §1
# [7] = Quantitative highthroughput screen to assess conditional lethalithy of P12 Ichikawa cells grown in RPMI1640 with dialyzed fetal bovine serum (RPMI+ds) (AID 1963880); details: Potency: P12-Ichikawa viability; also: nearly all actives have a fitted effect of over 35% in size
# Procedure, shortened: as §1
# [8] = Quantitative highthroughput screen to assess conditional lethalithy of P12 Ichikawa cells grown in RPMI1640 with untreated serum (RPMI+s) (AID 1963881); details: Potency: viability
# Procedure, shortened: as §1
# [9] = Quantitative highthroughput screen to assess conditional lethalithy of SEM cells grown in Human Plasma-Like Medium with dialyzed fetal bovine serum (HPLM+ds) (AID 1963882)
# Procedure, shortened: as §1
# [10] = Quantitative highthroughput screen to assess conditional lethalithy of SEM cells grown in RPMI1640 with unreated serum (RPMI+s) (AID 1963883); also: nearly all actives have a fitted effect of over 35% in size
# Procedure, shortened: as §1
# [11] = Cellular viability qHTS for adrenocortical cancer (ACC) cell line SW-13 (AID 1963989); details: SW-13 ACC cells viability, CellTiter-Glo, 48 h; activity (max response): hits give low values;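 also: cells grown in serum-free medium with ITS supplement; nearly all actives have a fitted effect of over 65% in size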
# Procedure, shortened: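 IC50 and maximal-response values come from four-parameter logistic fits of titration data. SW-13 cells in serum-free medium received compounds (up to 46 uM final) for 48 h before CellTiter-Glo luminescence.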
# [12] = Cellular viability qHTS for adrenocortical cancer (ACC) cell line NCI-H295R (AID 1963990); also: nearly all actives have a fitted effect of over 60% in size
# Procedure, shortened: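 Adrenocortical carcinoma cells, suspended at 300 000 cells/mL in serum-free DMEM plus ITS, rested overnight before pin transfer of compound. After two days' incubation, ATP-dependent luminescence was recorded and curve-fitted.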
compound,measurement,setting,value
Cc1cn2cc(CC(=O)N3CCC4(CC3)CN(Cc3ccc(-n5nccn5)cc3Cl)C4)nc2s1,Potency,[1],16.4 µM (active)
Cc1ccc(OC[C@H](O)[C@H](C)NC(C)C)c2c1CCC2,Potency,[1],inactive
COc1cc(/C=C/C(=O)OC[C@H]2O[C@@H](OC3OC=C(C(=O)O)C4C(O)CC(C)(O)C34)[C@H](O)[C@@H](O)[C@@H]2O)cc(OC)c1O (stereo partly drawn),Potency,[1],inactive
C=C1CCC(OC(C)=O)C2(C)CC3OC(=O)C(C)=C3CC12 (stereo not drawn),Potency,[1],inactive
CC(=O)OC1C(O)CC2(C)C(CCC3(C)C2CC=C2C4C5(CCC(CO[C@@H]6O[C@H](CO)[C@@H](O)[C@H](O)[C@H]6O)(OC5=O)C4(C)O)C(O)CC23C)C1(C)C (stereo partly drawn),Potency,[1],inactive
COc1cc2c(cc1OC)/C(=C/c1ccc(O)cc1)C(=O)N2,Potency,[1],8.2 µM (active)
same,Potency,[2],18.4 µM (active)
CC(=O)OC1C=C(C(=O)O)C2(CO)CCC(C)C(C)(CCc3ccoc3)C2C1 (stereo not drawn),Potency,[1],inactive
same,Potency,[2],inactive
C[C@@H]1C[C@H]2O[C@@H]2/C=C\C=C\C(=O)Cc2c(Cl)c(O)cc(O)c2C(=O)O1,Potency,[1],0.0321 µM (active)
same,viability (% of control),[1],9.93% [at 9.25 µM]
same,Potency,[2],0.0718 µM (active)
Nc1nc2c(nc(Br)n2[C@@H]2O[C@@H]3COP(=O)(O)O[C@H]3[C@H]2O)c(=O)[nH]1,Potency,[1],inactive
c1ccc(Cc2ncc3c(n2)CCNCC3)cc1,Potency,[1],inactive
same,Potency,[2],inactive
COc1cc2c(cc1O)CC[C@@H]1[C@@H]2CC[C@]2(C)[C@@H](O)CC[C@@H]12,Potency,[1],0.833 µM (active)
same,Potency,[2],0.934 µM (active)
CC/C=C\CCO[C@@H]1O[C@H](CO[C@@H]2OC[C@H](O)[C@H](O)[C@H]2O)[C@@H](O)[C@H](O)[C@H]1O,Potency,[1],inactive
same,Potency,[2],inactive
Cc1ccc(C)c(S(=O)(=O)n2cnc3ccccc32)c1,Potency,[1],inactive
same,Potency,[2],inactive
C[C@@]12C[C@]3(O)O[C@H](O1)[C@]1(COC(=O)c4ccccc4)[C@H]3C[C@@]12O[C@@H]1O[C@H](COC(=O)c2ccccc2)[C@@H](O)[C@H](O)[C@H]1O,Potency,[1],inactive
same,Potency,[2],inactive
COC(=O)C(C)C1CCC2(C)C(=O)C=CC(C)(O)C2C1O (stereo not drawn),Potency,[1],inactive
same,Potency,[2],inactive
COC(=O)[C@H](Cc1ccc([N+](=O)[O-])cc1)NC(=O)c1cccc2ccccc12,Potency,[1],5.8 µM (active)
same,Potency,[2],4.11 µM (active)
CC(=O)O[C@@H]1[C@@H](O)[C@H](C)O[C@@H](O[C@H]2[C@@H]3C=CO[C@@H](O[C@@H]4O[C@H](CO)[C@@H](O)[C@H](O)[C@H]4O)[C@@H]3[C@@]3(CO)O[C@@H]23)[C@@H]1OC(=O)/C=C/c1ccccc1,Potency,[1],inactive
same,Potency,[2],inactive
Cn1c(CNc2ccc(C(=N)N)cc2)nc2cc(C(=O)N(CCC(=O)O)c3ccccn3)ccc21,Potency,[1],4.61 µM (active)
same,viability (% of control),[1],81.5% [at 0.588 µM]
same,Potency,[2],4.11 µM (active)
same,"viability, % of control",[2],94.3% [at 0.588 µM]
same,Potency,[3],inactive
same,Potency,[4],inactive
same,Potency,[5],inactive
same,Potency,[6],inactive
same,Potency,[7],inactive
same,Potency,[8],inactive
same,Potency,[9],inactive
same,Potency,[10],inactive
same,activity (max response),[11],9.7%
same,"activity change, negative = viability loss",[12],15.5% [at 0.587 µM]
C[C@@H]1O[C@@H](OC[C@H]2O[C@@H](OCC3CCC4CC3C4(C)C)[C@H](O)[C@@H](O)[C@@H]2O)[C@H](O)[C@H](O)[C@H]1O (stereo partly drawn),Potency,[1],inactive
COc1c(C)c(OCC(O)C(C)(C)O)cc2c1COC2=O (stereo not drawn),Potency,[1],inactive
CC(C)O[C@@H]1O[C@H](CO)[C@@H](O)[C@H](O)[C@H]1O,Potency,[1],inactive
same,Potency,[2],inactive
Cc1ccnn1-c1ccc(C(=O)N2CCN(S(=O)(=O)c3ccc(Cl)c(C(F)(F)F)c3)CC2)cc1,Potency,[1],inactive
N#Cc1ccc2[nH]cc(CCCCN3CCN(c4ccc5oc(C(N)=O)cc5c4)CC3)c2c1,Potency,[1],11.6 µM (active)
same,Potency,[2],18.4 µM (active)
CC1=CCC2C(C)(CO)CCCC2(C)C1CC12OC1C(O)C(CO)=CC2O (stereo not drawn),Potency,[1],inactive
Cc1sc2c(c1C)C(c1ccc(Cl)cc1)=N[C@H](CC(=O)NCCCCNC(=O)COc1cccc3c1C(=O)N([C@H]1CCC(=O)NC1=O)C3=O)c1nnc(C)n1-2,Potency,[1],0.0461 µM (active)
same,Potency,[2],0.0461 µM (active)
CCC/C=C/C=C/C1CC(O)C(O)C(=O)C1CO (stereo not drawn),Potency,[1],inactive
CC(C)C(C#N)O[C@@H]1O[C@H](CO[C@@H]2OC[C@](O)(CO)[C@H]2O)[C@@H](O)[C@H](O)[C@H]1O (stereo partly drawn),Potency,[1],inactive
same,Potency,[2],inactive
N#C/C(=C1/Nc2ccccc2S1)c1ccnc(OCc2ccc(CN3CCOCC3)cc2)n1,Potency,[1],10.5 µM (active)
same,Potency,[2],8.33 µM (active)
